Source: PubChem BioAssay
mcGAS inh – cyclic GMP-AMP synthase inhibitors, mouse, primary biochemical chemiluminescence; recombinant cGAS, Kinase-Glo ATP depletion luminescence; inhibition, % at 12.5 µM; hit rate 0.15% among 160,000; AID 1259399, 2018;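 note: 0% = negative control wells and 100% = reference inhibitor with no enzyme activity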
NPYLR7 agonist – agonists of mosquito NPYLR7 receptor, primary screen, cell-based, Aedes aegypti, calcium fluorescence, mosquito biting behavior. Aedes aegypti neuropeptide Y-like receptor 7 (NPYLR7). HEK293T NPYLR7/Galpha15, GCaMP6s calcium fluorescence. activation, % at 10 µM. hit rate 0.15% among 270,000. AID 1259423, 2018; in the data active = activation above about 40%;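 note: 0% = vehicle and 100% = reference agonist at the receptor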
hcGAS inh – Primary biochemical luminescence assay for human cyclic GMP-AMP synthase inhibitors. AID 1259398, 2018. recombinant h-cGAS, ATP depletion, Kinase-Glo luminescence. Q8N884. inhibition, % at 12.5 µM. hit rate 0.081% among 290,000;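 note: 0% = vehicle reaction and 100% = reaction without DNA for no activity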
* hit, by the source's call; nt = no result shown; + = active, no number. Hits are enriched below; roughly 0.28% of the tested compounds scored in any of these assays. Cut-off read from the data, not from the text of the source, unless noted: active = inhibition above about 40%; inactive = the rest.

SMILES	mcGAS inh	NPYLR7 agonist	hcGAS inh
Cc1sc(=NC(=O)c2cccc(C(F)(F)F)c2)n(C(C)C(=O)NC2CC2)c1C (stereo unspecified)	nt	6.9	184.3*
COc1ccc(Oc2nc3c(C)cccn3c(=O)c2/C=C(\C#N)c2nc3ccccc3s2)cc1	-5.4	21.0	-10.3
CCCS(=O)(=O)N1CCN=C1SCc1cc(C)ccc1C	-7.0	8.9	-8.4
O=C(c1cccc(N2CCNC2=O)c1)N1CCOC(Cc2ccc(F)cc2)C1 (stereo unspecified)	-14.7	nt	-4.4
CCC(C)(C)NS(=O)(=O)c1c(C)c(C)cc(C)c1C	nt	16.2	-3.4
CCOc1ccc(C(C2Sc3nc(C)nn3C2=O)N2CCC(C(=O)OC)CC2)cc1 (stereo unspecified)	-6.1	-0.2	-8.6
CCOc1ccccc1-c1nc(COC(=O)c2nnn(-c3ccc(Cl)cc3)c2C)c(C)o1	-8.2	8.0	-5.8
CC(=NCCCn1ccnc1)c1c(-c2ccccc2)[nH]n(-c2nc3ccccc3s2)c1=O	4.2	-3.6	5.8
C[C@@H]1OC(O[C@H]2[C@H](OC(=O)[C@]34CCC(C)(C)CC3C3=CCC5[C@@]6(C)CC[C@H](OC7O[C@@H](C)[C@H](O[C@@H]8OC[C@@H](O)[C@H](O)[C@H]8O)[C@@H](O)[C@H]7O)C(C)(C)C6CC[C@@]5(C)[C@]3(C)CC4O)OC[C@H](O)[C@H]2O)[C@H](O)[C@H](O)[C@H]1O[C@@H]1O[C@H](CO)[C@@H](O)[C@H](O)[C@H]1O (stereo partly specified)	nt	54.1*	-1.4
Cc1cc(C=C2Sc3ccccc3N2C)cc(C)[n+]1Cc1ccncc1	-2.1	51.0*	0.8
O=C(CCl)Nc1cc([N+](=O)[O-])ccc1Nc1ccc(F)cc1	57.5*	-5.9	-2.2
COCCN(Cc1ccc(OC)cc1)c1c(C)nc2ccc(C(=O)NCCCN(C)C)cn12	-2.8	-3.4	-6.1
CN1C(=C2C(=O)CC(C)(C)CC2=O)Sc2ccccc21	nt	0.6	3.7
CC(C)COc1nc(-c2ccc3c(c2)OCO3)n(-c2ccc(NC(=O)CSc3ccccc3)cc2)n1	-7.8	18.4	-3.0
CC1=NN(c2ccc(Cl)c(C(=O)O)c2)C(=O)/C1=C\c1ccc(Br)c([N+](=O)[O-])c1	50.3*	4.5	7.4
CN1C=CC(=C/C=C2/C=Nc3ccccc32)C=C1	-2.3	53.7*	0.8
Cn1c(Cl)cnc1COc1ccc(C(N)=O)cc1	nt	2.0	-6.6
COc1ccc2nc(/C=C/C(=O)c3ccc(O)cc3)ccc2c1	75.7*	-2.7	-5.8
O=C(CNC(=O)c1ccc(F)c(F)c1)Nc1ccnc2ccnn12	nt	9.5	-4.8
NC(=O)C1CCN(C(=O)CCN(CCc2ccccc2)C(=O)c2cnccn2)CC1	nt	6.4	+
N#C/C(=C/c1ccc(N2CCCCCC2)o1)c1ccc(F)cc1	nt	87.7*	-9.3
O=C(CN1CCCC1c1ccccc1)NCc1ccccc1 (stereo unspecified)	nt	2.9	-4.9
CCOc1cc(C=C(C#N)C(=O)OC(C)C)cc(Cl)c1O	nt	13.7	-7.4
CC(C)N(Cc1nccn1C)C(=O)C1CCOC1 (stereo unspecified)	nt	7.8	-6.1
COc1ccc(Br)cc1/C=C1/SC(=S)N(CC(=O)O)C1=O	nt	-0.6	-1.2
SMILES	mcGAS inh	NPYLR7 agonist	hcGAS inh
C=C(C)Cn1c(N2CCCCC2C)nc2c1c(=O)[nH]c(=O)n2C (stereo unspecified)	nt	2.6	-4.6
COC(=O)c1oc(Cn2nnn(-c3ccccc3Cl)c2=O)cc1C	nt	6.9	-6.1
Cc1[nH]n2c(=O)c(C#N)c(-c3ccccc3)nc2c1-c1ccccc1	nt	-5.3	53.7*
COCCNC(=O)c1ccc(CSc2nnc(-c3cccc(OC)c3)n2-c2ccccc2F)cc1	-7.4	14.2	-7.3
CC(C)CN1CCCC(CNC(=O)c2cc(=O)c3ccccc3o2)C1 (stereo unspecified)	nt	8.1	-6.9
Cc1cccc2[nH]c(CCNC(=O)c3cc(C(C)C)on3)nc12	-9.1	3.5	72.6*
Cc1ccc(N=c2c([N+](=O)[O-])nn(-c3ccc(Cl)cc3)n2O)cc1Br	nt	-2.3	-8.3
N#C/C(=C/c1ccc(N2CCCCC2)o1)c1cccc(F)c1	nt	63.4*	-1.2
CCN1C(=CC=Cc2sc3ccccc3[n+]2CC)Sc2ccccc21	nt	-12.1	-48.8
Cc1ccccc1CN1CCC(N2CCC(C(=O)NCCc3scnc3C)CC2)CC1	-9.3	5.7	-9.4
COC(=O)/C(C#N)=C/c1c(Oc2ccc(C)cc2)nc2ccccn2c1=O	-7.8	9.7	-7.6
CC(C)(C)c1ccc2oc(=O)n(C3CCN(C(=O)c4cncc(Br)c4)CC3)c2c1	-5.3	21.9	-0.3
CSc1nnc2c(n1)OC(c1cc(Br)c(OC(=O)c3ccc([N+](=O)[O-])cc3)c(Br)c1)Nc1ccccc1-2 (stereo unspecified)	41.7*	6.5	6.4
O=[N+]([O-])c1cnc(Oc2ccc(Cl)cc2Cl)s1	nt	-5.0	0.9
COCCCN(Cc1ccc(C(C)(C)C)cc1)Cc1cccn1Cc1cccc(C)c1	-5.0	41.4*	-9.9
